Assay [1] is described as follows: NCI Yeast Anticancer Drug Screen. Data for the rad50 strain (AID 155).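 Also: 0% = growth of vehicle-only cultures of the same strain.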 The settings on record: S. cerevisiae rad50 strain growth inhibition, hits give high values. In a few lines: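 Compounds were tested on a yeast strain with an engineered DNA damage repair alteration; the reported value is growth inhibition normalised to vehicle treatment.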
Assay [2] can be described thus: NCI Yeast Anticancer Drug Screen. Data for the mec2-1 strain (AID 157). The following applies: S. cerevisiae mec2-1 strain, hits give high values. The method, boiled down:
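Strain: mec2-1 (DNA repair/cell cycle alteration). Compound exposure, then growth measured; inhibition expressed relative to vehicle.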

Assay [3] can be described thus: NCI Yeast Anticancer Drug Screen. Data for the sgs1 mgt1 strain (AID 161).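 Also: 0% = growth of cultures given vehicle only.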 The settings on record: S. cerevisiae sgs1 mgt1 strain, hits give high values. In a few lines: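 Genetically altered yeast, compound exposure, growth inhibition relative to vehicle.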
Assay [4] is described as follows: NCI Yeast Anticancer Drug Screen. Data for the cln2 rad14 strain (AID 165).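 Also: 0% = growth equal to vehicle treated cultures.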 The following applies: S. cerevisiae cln2 rad14 strain, hits give high values. The method, boiled down: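 Compounds are applied to the cln2 rad14 yeast strain, and growth is then compared with that of vehicle-treated cultures to give inhibition.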
Assay [5] in a line: NCI Yeast Anticancer Drug Screen. Data for the bub3 strain (AID 167). The following applies: S. cerevisiae bub3 mutant strain, hits give high values. The method, boiled down:
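Growth of a checkpoint-deficient yeast mutant is measured after compound exposure. Values represent inhibition relative to vehicle.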

Assay [6] is described as follows: NCI Yeast Anticancer Drug Screen. Data for the mlh1 rad18 strain (AID 175). The following applies: S. cerevisiae mlh1 rad18 strain growth inhibition, hits give high values. In a few lines:
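Read-out is yeast growth inhibition, calculated against vehicle-only controls. The compound was applied to a strain engineered with DNA damage repair alterations.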

[7] abbreviates: at 5.0 µM (retest, dose inferred, filed as 0.5).
Where [8] appears, read: at 50.0 µM (retest, dose inferred, filed as 5.0).

About 79,000 compounds went through this panel and 15% of them were active in at least one assay; those are over-represented in the sample as a whole. Unmarked numbers belong to inactive results. Active and inactive are the calls of the source. Rule as the data show it: active = growth inhibition above about 70%; inactive = the rest.

Turning to `CC1CCC(C(C)C2C(O)CC3C4CC=C5CC(O)CCC5(C)C4CCC32C)NC1` (configuration not stated), the growth inhibition in assay [1] (setting [7]) was -23%; in assay [1] (setting [8]), 81% (active); in assay [1] (at 50.0 µM) it was 66.8%; in assay [2] (setting [7]), 1%; in assay [2] (setting [8]), 18%; in assay [2] (at 50.0 µM), 25.1%. The growth inhibition in assay [3] (setting [7]) was 12%; in assay [3] (setting [8]) it was 96% (active); in assay [3] (at 50.0 µM) it was 88.5% (active); in assay [4] (setting [7]) it was 3%; in assay [4] (setting [8]), 23%; in assay [4] (at 50.0 µM) it was 23.8%. The growth inhibition in assay [5] (setting [7]) was -1%; in assay [5] (setting [8]), 70% (active); in assay [5] (at 50.0 µM), 10.9%; in assay [6] (setting [7]) it was 10%; in assay [6] (setting [8]) it was 54%; in assay [6] (at 50.0 µM), 57.5%.

As to `[N-]=[N+]=Nc1ccc(SSCCC(=O)ON2C(=O)CCC2=O)cc1`, the growth inhibition in assay [1] (setting [7]) is 24%; in assay [1] (setting [8]), 97% (active); in assay [1] (at 50.0 µM) it was 98.6% (active); in assay [2] (setting [7]), 20%; in assay [2] (setting [8]), 98% (active); in assay [2] (at 50.0 µM), 98.8% (active). Besides, the growth inhibition in assay [3] (setting [7]) is 40%; in assay [3] (setting [8]), 98% (active); in assay [3] (at 50.0 µM), 98.3% (active); in assay [4] (setting [7]), 4%; in assay [4] (setting [8]), 97% (active); in assay [4] (at 50.0 µM) it was 97.8% (active). The growth inhibition in assay [5] (setting [7]) is 2%; in assay [5] (setting [8]), 97% (active); in assay [5] (at 50.0 µM), 98.7% (active); in assay [6] (setting [7]), 38%; in assay [6] (setting [8]) it was 98% (active); in assay [6] (at 50.0 µM) it was 98.5% (active).

On to `C1=C(c2ccccc2)C(c2ccc(OCCN3CCCCC3)cc2)Oc2ccccc21` (configuration not stated), for which the growth inhibition in assay [1] (setting [7]) is 39%; in assay [1] (setting [8]), 99% (active); in assay [1] (at 50.0 µM), 99.3% (active); in assay [2] (setting [7]) it was 9%; in assay [2] (setting [8]), 99% (active); in assay [2] (at 50.0 µM) it was 99.5% (active). Further, the growth inhibition in assay [3] (setting [7]) was 24%; in assay [3] (setting [8]), 99% (active); in assay [3] (at 50.0 µM), 97.5% (active); in assay [4] (setting [7]), 25%; in assay [4] (setting [8]) it was 99% (active); in assay [4] (at 50.0 µM), 98.1% (active). The growth inhibition in assay [5] (setting [7]) was 35%; in assay [5] (setting [8]) it was 99% (active); in assay [5] (at 50.0 µM), 98.8% (active); in assay [6] (setting [7]) it was 16%; in assay [6] (setting [8]), 99% (active); in assay [6] (at 50.0 µM) it was 99.5% (active).

Regarding `CCOc1ncc(Cl)c(OCC)n1`, the growth inhibition in assay [1] (setting [7]) was 3%; in assay [1] (setting [8]) it was -5%; in assay [1] (at 50.0 µM), -25.4%; in assay [2] (setting [7]), -4%; in assay [2] (setting [8]), -2%; in assay [2] (at 50.0 µM), 35.9%. The growth inhibition in assay [3] (setting [7]) was -1%; in assay [3] (setting [8]), -6%; in assay [3] (at 50.0 µM), -28.2%; in assay [4] (setting [7]), -7%; in assay [4] (setting [8]), 2%; in assay [4] (at 50.0 µM) it was -21.3%. Further, the growth inhibition was 1% in assay [5] (setting [7]); -3% in assay [5] (setting [8]); -12.7% in assay [5] (at 50.0 µM); 2% in assay [6] (setting [7]); -5% in assay [6] (setting [8]); -18.1% in assay [6] (at 50.0 µM).

Consider `CCN(CC)C(=O)C1(OC(C)=O)CCCCC1`, for which the growth inhibition was 0% in assay [1] (setting [7]); 0% in assay [1] (setting [8]); -2.4% in assay [1] (at 50.0 µM); -21% in assay [2] (setting [7]); -1% in assay [2] (setting [8]); -5.65% in assay [2] (at 50.0 µM). Moreover, the growth inhibition in assay [3] (setting [7]) is 0%; in assay [3] (setting [8]) it was -2%; in assay [3] (at 50.0 µM), 9.9%; in assay [4] (setting [7]) it was 3%; in assay [4] (setting [8]), 0%; in assay [4] (at 50.0 µM) it was 36.8%. Besides, the growth inhibition is -6% in assay [5] (setting [7]); -2% in assay [5] (setting [8]); 2.1% in assay [5] (at 50.0 µM); 1% in assay [6] (setting [7]); 0% in assay [6] (setting [8]); -80.8% in assay [6] (at 50.0 µM).

As to `c1ccc(CSc2nnc3c4ccccc4c4ccccc4c3n2)cc1`, the growth inhibition was -4% in assay [1] (setting [7]); 5% in assay [1] (setting [8]); -22.6% in assay [1] (at 50.0 µM); 8% in assay [2] (setting [7]); -22% in assay [2] (setting [8]); -19.7% in assay [2] (at 50.0 µM). Moreover, the growth inhibition in assay [3] (setting [7]) is 5%; in assay [3] (setting [8]) it was 5%; in assay [3] (at 50.0 µM), -5.3%; in assay [4] (setting [7]), -21%; in assay [4] (setting [8]), -12%; in assay [4] (at 50.0 µM), 29.4%. The growth inhibition in assay [5] (setting [7]) was 8%; in assay [5] (setting [8]), 13%; in assay [5] (at 50.0 µM), -9.25%; in assay [6] (setting [7]), 1%; in assay [6] (setting [8]), 3%; in assay [6] (at 50.0 µM) it was 42%.

Regarding `COC/C(Br)=C\SC#N` (tested in a mixture with another compound), the growth inhibition is 0% in assay [1] (setting [7]); 34% in assay [1] (setting [8]); 98.8% (active) in assay [1] (at 50.0 µM); -14% in assay [2] (setting [7]); 23% in assay [2] (setting [8]); 98.7% (active) in assay [2] (at 50.0 µM). Moreover, the growth inhibition in assay [3] (setting [7]) was -2%; in assay [3] (setting [8]), 40%; in assay [3] (at 50.0 µM), 98.9% (active); in assay [4] (setting [7]) it was -5%; in assay [4] (setting [8]), 61%; in assay [4] (at 50.0 µM), 97.7% (active). For the same compound, the growth inhibition is -6% in assay [5] (setting [7]); 53% in assay [5] (setting [8]); 98.2% (active) in assay [5] (at 50.0 µM); 16% in assay [6] (setting [7]); 38% in assay [6] (setting [8]); 98.2% (active) in assay [6] (at 50.0 µM).

With `Cc1ccc2c(c1)C1(C)C=C(CN3CCN(C)CC3)C(=O)CC1O2` (configuration not stated), the growth inhibition in assay [1] (setting [7]) was 16%; in assay [1] (setting [8]), 97% (active); in assay [1] (at 50.0 µM), 99.6% (active); in assay [2] (setting [7]), 20%; in assay [2] (setting [8]), 99% (active); in assay [2] (at 50.0 µM), 99.7% (active). Besides, the growth inhibition in assay [3] (setting [7]) was 22%; in assay [3] (setting [8]), 99% (active); in assay [3] (at 50.0 µM), 99.8% (active); in assay [4] (setting [7]), -4%; in assay [4] (setting [8]), 99% (active); in assay [4] (at 50.0 µM) it was 99.6% (active). In addition, the growth inhibition in assay [5] (setting [7]) is -3%; in assay [5] (setting [8]) it was 99% (active); in assay [5] (at 50.0 µM), 99.7% (active); in assay [6] (setting [7]), 11%; in assay [6] (setting [8]), 99% (active); in assay [6] (at 50.0 µM) it was 99.5% (active).

In the case of `C(=N\Nc1ccc2ccccc2n1)/c1ccccn1.CC(=O)[O-].CC(=O)[O-].[Zn+2]`, the growth inhibition in assay [1] (setting [7]) is -4%; in assay [1] (setting [8]) it was 2%; in assay [1] (at 50.0 µM), 16.7%; in assay [2] (setting [7]), 2%; in assay [2] (setting [8]), -2%; in assay [2] (at 50.0 µM), 39.3%. Also, the growth inhibition in assay [3] (setting [7]) was -3%; in assay [3] (setting [8]), -3%; in assay [3] (at 50.0 µM), 84.3% (active); in assay [4] (setting [7]) it was -3%; in assay [4] (setting [8]), 0%; in assay [4] (at 50.0 µM) it was -19.6%. Besides, the growth inhibition is -1% in assay [5] (setting [7]); -1% in assay [5] (setting [8]); 18.3% in assay [5] (at 50.0 µM); 2% in assay [6] (setting [7]); 0% in assay [6] (setting [8]); 57.4% in assay [6] (at 50.0 µM).

Values taken from PubChem BioAssay (NCI).
